In PubChem BioAssay (NCATS) one finds Potency data, which are given here for ten compounds.

Results filed as inconclusive are left out. Where a call stands in place of a potency, no number is given. Active and inactive are the calls of the source. Calls follow the shape of the dose curve; as a rule, active = well fitted inhibition curve with a large enough effect; inconclusive = small, poorly fitted or top-dose-only effect; inactive = flat fitted curve, though single readings scatter.

This assay deals with Phospholipid hydroperoxide glutathione peroxidase GPX4 (Homo sapiens) (UniProt P36969). Briefly: Primary qHTS Assay for Inhibitors of Recombinant Selenoprotein Glutathione Peroxidase 4 (GPX4) (AID 1845192). Also: nearly all actives have a fitted effect of over 65% in size. The following applies: recombinant GPX4, GR-coupled NADPH fluorescence, 15 min; series mostly up to 50 µM. In outline: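 GR-coupled assay: recombinant GPX4 preincubated 30 min with compound at room temperature; final 200 nM GPX4, 1 mM GSH, 0.5 mM cumene hydroperoxide, 0.5 mM NADPH, 100 nM GR, 0.01% BSA, pH 7.5 Tris. NADPH fluorescence (340/450 nm) read at 0 and 15 min.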
Phospholipid hydroperoxide glutathione peroxidase GPX4 (Homo sapiens), sequence (P36969 whole entry, looked up): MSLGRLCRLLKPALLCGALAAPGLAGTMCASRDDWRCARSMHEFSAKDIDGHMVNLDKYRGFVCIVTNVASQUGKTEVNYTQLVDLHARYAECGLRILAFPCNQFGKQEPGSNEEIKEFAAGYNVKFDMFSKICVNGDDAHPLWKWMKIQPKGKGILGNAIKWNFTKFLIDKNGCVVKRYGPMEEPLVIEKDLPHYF
On to `COC(=O)C1(C)CCC(=O)C2(C)c3c(O)cc(C(C)C)cc3C(O)C(OC(C)=O)C12` (stereo not given), for which the Potency entry is “inactive”. `CCc1[nH]c2ccc(OC)cc2c1CCN(C)C`: the Potency result is “inactive”.

In the case of `CN1C(=O)c2ccccc2NC(=O)[C@]12O[C@@H]2c1ccccc1`, the Potency entry was “inactive”. The value for `COC1CC(OC2CCC3(C)C(=CCC4C3CCC3(C)C(C(C)OC5OC(COC6OC(CO)C(O)C(O)C6O)C(O)C(O)C5O)CCC43O)C2)OC(C)C1OC1OC(C)C(O)C(OC)C1O` (stereo not given) was “inactive”.

As for `CCN1C[C@]2(COC)[C@H](O)C[C@H](OC)[C@]34[C@@H]5C[C@]6(O)[C@H](OC(=O)c7ccccc7)[C@@H]5[C@@](O)([C@H]([C@H](OC)[C@H]23)[C@@H]14)[C@@H](O)[C@@H]6OC`, the Potency entry was “inactive”. On to `COc1cc(C(=O)O[C@H]2[C@@H]3C=CO[C@@H](O[C@@H]4O[C@H](CO)[C@@H](O)[C@H](O)[C@H]4O)[C@@H]3[C@@]3(CO)O[C@@H]23)ccc1O`, for which the Potency result was “inactive”. The value for `CC(=O)OC1CC(O)C(C)(C)C2CC(OC(C)=O)C3(C)C(CCC4(C)C(c5ccoc5)C(=O)C5OC543)C12C` (stereo not given) was “inactive”; that for `C=C[C@H]1[C@H](O[C@@H]2O[C@H](CO)[C@@H](O)[C@H](O)[C@H]2O)OC=C2C(=O)OCC[C@H]21` was “inactive”. Turning to `COc1cc2c(cc1OC)[C@@]13CCN4CC5=CCO[C@H]6CC(=O)N2[C@H]1[C@H]6[C@H]5C[C@H]43`, the Potency result was “inactive”. With `CCN1CC2(COC)C3[C@@H](OC)C4C1C3(C1C[C@]3(O)[C@H](OC(=O)c5ccccc5)C1[C@]4(OC(C)=O)[C@@H](O)[C@@H]3OC)[C@H](OC)C[C@H]2O` (stereo not given in full) the entry was “inactive”.
